Where “and” joins values, the source holds several entries; their conditions need not be identical. Equal values may be shown once. Screen size: about 190,000 compounds; about 6,900 (3.6%) were called active. Rule as the data show it: active = inhibition above about 50%; inactive = the rest. The entries come from a sample that favours actives as a whole.
What follows are compounds tested against Huntingtin (Homo sapiens) (UniProt P42858) (assay: mutant huntingtin-calmodulin interaction inhibitors – biochemical, AlphaScreen, primary screen (AID 1671202;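 also: 0% = both proteins with DMSO and 100% = one protein alone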)). Conditions: AlphaScreen His-mHTT/GST-CaM binding, luminescence; at 15 µM; stronger effect = higher value.
Sequence of Huntingtin (Homo sapiens) (P42858 whole entry, looked up, stated change not applied): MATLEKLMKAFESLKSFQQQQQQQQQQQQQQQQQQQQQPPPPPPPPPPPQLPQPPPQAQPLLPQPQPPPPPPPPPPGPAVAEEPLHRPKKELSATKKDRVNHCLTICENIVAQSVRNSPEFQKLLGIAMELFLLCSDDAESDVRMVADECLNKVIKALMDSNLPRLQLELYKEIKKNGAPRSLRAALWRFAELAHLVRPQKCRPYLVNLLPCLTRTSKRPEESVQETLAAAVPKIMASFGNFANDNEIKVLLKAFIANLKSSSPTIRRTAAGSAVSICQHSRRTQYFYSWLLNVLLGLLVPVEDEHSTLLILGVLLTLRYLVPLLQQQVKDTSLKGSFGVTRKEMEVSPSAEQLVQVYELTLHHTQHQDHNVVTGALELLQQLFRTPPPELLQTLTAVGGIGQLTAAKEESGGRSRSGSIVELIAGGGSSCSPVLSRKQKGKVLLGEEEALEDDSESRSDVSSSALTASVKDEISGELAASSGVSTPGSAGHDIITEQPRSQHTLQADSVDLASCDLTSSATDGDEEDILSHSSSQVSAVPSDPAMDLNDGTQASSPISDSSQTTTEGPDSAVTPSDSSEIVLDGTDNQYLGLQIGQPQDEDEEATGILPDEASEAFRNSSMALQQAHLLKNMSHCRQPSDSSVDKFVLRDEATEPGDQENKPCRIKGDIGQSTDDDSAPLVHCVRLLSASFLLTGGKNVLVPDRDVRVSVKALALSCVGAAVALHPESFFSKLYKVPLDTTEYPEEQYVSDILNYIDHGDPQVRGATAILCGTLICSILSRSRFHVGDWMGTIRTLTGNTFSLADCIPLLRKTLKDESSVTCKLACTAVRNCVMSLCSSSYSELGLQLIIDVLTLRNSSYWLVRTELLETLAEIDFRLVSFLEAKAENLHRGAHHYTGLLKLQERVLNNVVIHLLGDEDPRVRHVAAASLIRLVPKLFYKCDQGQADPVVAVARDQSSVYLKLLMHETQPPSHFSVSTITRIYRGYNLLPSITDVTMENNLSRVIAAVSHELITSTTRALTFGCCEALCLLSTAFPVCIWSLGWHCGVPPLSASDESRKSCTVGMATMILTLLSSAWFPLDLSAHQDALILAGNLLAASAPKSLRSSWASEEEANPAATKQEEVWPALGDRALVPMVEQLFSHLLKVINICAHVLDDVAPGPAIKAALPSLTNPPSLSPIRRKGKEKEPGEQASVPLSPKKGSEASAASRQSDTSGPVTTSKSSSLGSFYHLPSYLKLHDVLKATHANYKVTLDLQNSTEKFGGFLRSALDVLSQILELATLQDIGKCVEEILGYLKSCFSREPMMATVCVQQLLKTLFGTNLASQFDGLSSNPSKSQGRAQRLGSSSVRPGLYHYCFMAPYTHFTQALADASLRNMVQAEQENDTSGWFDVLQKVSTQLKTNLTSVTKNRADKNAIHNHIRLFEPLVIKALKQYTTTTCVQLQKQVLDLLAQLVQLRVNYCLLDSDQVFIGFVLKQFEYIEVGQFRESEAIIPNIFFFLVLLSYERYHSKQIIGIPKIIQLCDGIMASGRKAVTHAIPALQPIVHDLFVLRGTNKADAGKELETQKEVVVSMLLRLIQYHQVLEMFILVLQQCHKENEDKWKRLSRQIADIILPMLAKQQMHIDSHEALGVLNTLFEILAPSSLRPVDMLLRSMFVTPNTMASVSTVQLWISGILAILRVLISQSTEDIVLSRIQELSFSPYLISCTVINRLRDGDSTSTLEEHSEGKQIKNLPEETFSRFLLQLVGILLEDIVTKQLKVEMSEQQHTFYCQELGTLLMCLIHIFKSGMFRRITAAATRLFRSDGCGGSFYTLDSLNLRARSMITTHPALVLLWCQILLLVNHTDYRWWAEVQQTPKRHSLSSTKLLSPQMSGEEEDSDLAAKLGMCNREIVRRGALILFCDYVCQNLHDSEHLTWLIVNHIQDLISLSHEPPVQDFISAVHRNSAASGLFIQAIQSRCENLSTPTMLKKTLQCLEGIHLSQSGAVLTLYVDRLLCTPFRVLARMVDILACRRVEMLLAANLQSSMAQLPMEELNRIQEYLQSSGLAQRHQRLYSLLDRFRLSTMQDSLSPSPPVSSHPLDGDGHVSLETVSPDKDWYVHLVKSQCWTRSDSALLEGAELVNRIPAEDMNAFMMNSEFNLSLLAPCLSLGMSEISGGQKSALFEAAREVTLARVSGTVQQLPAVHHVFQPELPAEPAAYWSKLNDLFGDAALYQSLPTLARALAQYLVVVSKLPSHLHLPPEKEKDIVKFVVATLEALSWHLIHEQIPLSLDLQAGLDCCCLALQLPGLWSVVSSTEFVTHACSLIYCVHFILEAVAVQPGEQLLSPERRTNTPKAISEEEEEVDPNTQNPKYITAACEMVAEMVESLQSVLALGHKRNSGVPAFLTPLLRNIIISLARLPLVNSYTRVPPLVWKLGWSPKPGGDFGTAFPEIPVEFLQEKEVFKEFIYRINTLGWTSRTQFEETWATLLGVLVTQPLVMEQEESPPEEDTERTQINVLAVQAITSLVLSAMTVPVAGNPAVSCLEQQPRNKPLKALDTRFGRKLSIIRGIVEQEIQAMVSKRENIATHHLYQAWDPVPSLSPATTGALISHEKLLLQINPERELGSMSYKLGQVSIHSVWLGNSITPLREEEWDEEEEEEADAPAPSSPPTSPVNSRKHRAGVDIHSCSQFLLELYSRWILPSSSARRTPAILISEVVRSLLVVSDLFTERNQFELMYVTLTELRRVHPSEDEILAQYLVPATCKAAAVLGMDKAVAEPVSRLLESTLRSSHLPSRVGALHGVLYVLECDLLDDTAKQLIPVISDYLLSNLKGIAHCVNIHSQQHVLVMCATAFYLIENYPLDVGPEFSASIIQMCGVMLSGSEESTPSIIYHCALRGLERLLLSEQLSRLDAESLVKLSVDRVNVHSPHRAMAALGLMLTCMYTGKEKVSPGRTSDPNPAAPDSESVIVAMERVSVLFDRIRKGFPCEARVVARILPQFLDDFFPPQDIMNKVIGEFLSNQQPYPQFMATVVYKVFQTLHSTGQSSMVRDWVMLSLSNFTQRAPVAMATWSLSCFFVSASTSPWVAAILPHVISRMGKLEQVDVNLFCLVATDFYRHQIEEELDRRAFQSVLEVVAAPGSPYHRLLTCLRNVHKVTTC

Question: With `CC(C)CCNC(=O)CN1C(=O)C(C)N=C(c2ccccc2)c2ccccc21` (stereo not given) as the compound, how does the inhibition read?
Answer: 5% (inactive)

Question: For `O=[N+]([O-])c1ccc(NCCNc2ccc([N+](=O)[O-])c3cccnc23)cc1`, which inhibition is on record?
Answer: 1.26% (inactive)

Question: How did the inhibition turn out when `O=[N+]([O-])c1cccc(C(Cl)Cl)c1` was run?
Answer: -5.2% (inactive)

Question: `CCN(CC)CC#CCOc1ccccc1` was tested. Which inhibition did it give?
Answer: -4.9% (inactive)

Question: How did the inhibition turn out when `CC(C)c1cc(=O)n2c(n1)SCC2CC(=O)N1CC2CC(C1)c1cccc(=O)n1C2` (stereo not given) was run?
Answer: -1.2% (inactive)

Question: How did the inhibition turn out when `CC(C)(CNc1ccc([N+](=O)[O-])c2cccnc12)CNS(=O)(=O)c1ccc(Cl)cc1` was run?
Answer: 54% (active)

Question: How did the inhibition turn out when `CCN(CC)CCNc1ccc([N+](=O)[O-])c2cccnc12` was run?
Answer: -2.5% (inactive) and 9% (inactive)

Question: `CCCn1c(=O)cc(C)c2ccc(OCC(=O)N3CCN(C)CC3)cc21` was tested. Which inhibition did it give?
Answer: -3.5% (inactive)

Question: With `CC(C)CCn1c(=O)c(C(=O)Nc2ccccn2)c(O)c2ccccc21` as the compound, how does the inhibition read?
Answer: -1% (inactive)

Question: How did the inhibition turn out when `CN1CCN(c2nnc(C(F)(F)F)s2)CC1` was run?
Answer: -5% (inactive)

Question: `CCOC(=O)c1ccc(NC(=O)c2cccn(Cc3ccc(C(F)(F)F)cc3)c2=O)cc1` was tested. Which inhibition did it give?
Answer: 83.3% (active)

Question: Which inhibition does the source give for `Cc1csc(NC(=O)c2cccn(Cc3cccc([N+](=O)[O-])c3)c2=O)n1` here?
Answer: -9.9% (inactive)

Question: Which inhibition does the source give for `CC(=O)c1ccc(OC(NC(=O)Cc2ccccc2)C(Cl)(Cl)Cl)cc1` (stereo not given) here?
Answer: 50% (active)

Question: How did the inhibition turn out when `O=C(Cc1c[nH]c2ccccc12)N1CCCN(C2CCN(Cc3ccc(F)cc3)C2=O)CC1` (stereo not given) was run?
Answer: 44.9% (inactive)

Question: How did the inhibition turn out when `O=c1cccc2n1CC1CC2CN(Cc2cc(Cl)ccc2O)C1` (stereo not given) was run?
Answer: 3.2% (inactive)

Question: Which inhibition does the source give for `COC(=O)c1ccc2[se]c(CC3CCCCC3)c(I)c2c1` here?
Answer: -13.6% (inactive)

Question: How did the inhibition turn out when `CCCCS(=O)(=O)N1CCC2(C1)C(=O)N(C)c1ccc(OC)cc12` (stereo not given) was run?
Answer: 12.5% (inactive)

Question: How did the inhibition turn out when `Nc1ccc(Cc2ccc(N)c(Cl)c2)cc1Cl` was run?
Answer: 14.7% (inactive)

Question: Which inhibition does the source give for `Nc1ccc(-c2ccc(N)c(N)c2)cc1N` here?
Answer: 92.1% (active)

Question: `COc1ccc(CCC(=O)N2CCC3(C2)C(=O)N(C)c2ccc(OC)cc23)cc1` (stereo not given) was tested. Which inhibition did it give?
Answer: 6.74% (inactive)
